From PubChem BioAssay come the findings set out here.

Calls of active or inactive are those of the source.

Experiment [1] addresses Albumin (Bos taurus) (UniProt P02769). In words: bovine serum albumin binders on microarray, profiling panel, artefact control for SMM control protein annotation, biochemical, small-molecule microarray, Alexa647 label, 635/667 nm fluorescence (AID 1118).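 Also: score merges 667 nm emission intensity and signal-to-noise per printed compound spot.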 The following applies: BSA-A647 binding, fluorescence 635 nm, higher = more signal.
The nature of experiment [2]: small-molecule microarray binders of probe aXIP, primary screen, biochemical, NeuroSMM set, 635/667 nm fluorescence (AID 1119).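 Also: probe is the protein aXip251-270 applied at 1 µg/mL to compound-printed slides; binding of probe to printed compounds measured as 667 nm fluorescence plus signal to noise.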 The settings on record: higher = more signal, called active from +8 up or from −8 down.
Experiment [3] is described as follows: small-molecule binders of probe aNOTCH3, primary screen, biochemical, small-molecule microarray, 635/667 nm fluorescence (AID 1120).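 Also: probe is a biotin-tagged antibody raised against NOTCH3 rather than NOTCH3 protein; score merges spot fluorescence near 667 nm with spot signal to noise.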 The following applies: higher = more signal.
A short description of experiment [4]: small-molecule binders of probe aNOTCH2, primary screen, biochemical, small-molecule microarray, 635/667 nm fluorescence (AID 1121).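 Also: score merges feature fluorescence read at 667 nm with its signal to noise.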 The settings on record: higher = more signal.
The target in experiment [5] is Carbonic anhydrase 2 (Homo sapiens) (UniProt P00918). Nature of the experiment: CAII small-molecule binders, profiling panel, biochemical, small-molecule microarray, Alexa647-labelled CAII (AID 1122). The following applies: CAII-A647 binding fluorescence, higher = more signal.
Experiment [6] in a line: COS7 lysate on small-molecule microarray, probe aHis, 635 nm (AID 1123).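 Also: z-score combines 667nm fluorescence intensity with signal-to-noise per printed compound spot.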 The settings on record: COS7 cell lysate, fluorescence, higher = more signal.
Experiment [7] is described as follows: compound binding in COS7 lysate, probe aLAP1, primary screen, cell lysate, small-molecule microarray (AID 1124).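 Also: lysate comes from COS7 cells expressing LAP1 and is applied at 0.3 µg/mL; score merges spot fluorescence near 667 nm with signal-to-noise over triplicate slides.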 The settings on record: probe aLAP1, fluorescence, higher = more signal.
Experiment [8] concerns Sam68 (KHDRBS1). In words: Sam68 small-molecule binders, primary screen, biochemical, small-molecule microarray, 635 nm fluorescence (AID 1125).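 Also: score merges 667 nm channel intensity with signal to noise over triplicate slides.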 The following applies: small-molecule microarray binding, higher = more signal.
Experiment [9] concerns Chordin-like protein 2 (CHRDL2). Nature of the experiment: CHRDL2 small-molecule binders, primary screen, biochemical, small-molecule microarray, 635 nm fluorescence (AID 1126).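 Also: printed compound slides probed with Chrdl2 protein at 4 µg/mL for 1 h at 4 C; score merges 667 nm emission intensity with signal to noise over three replicate slides.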 The following applies: small-molecule microarray binding, fluorescence 635 nm; higher = more signal.
Experiment [10] addresses Concanavalin-A (Canavalia ensiformis) (UniProt P02866). In words: ConA small-molecule binders, primary screen, artefact control for SMM control protein annotation, biochemical, small-molecule microarray, Alexa647 label, 635 nm (AID 1127).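 Also: z combines 667 nm emission intensity with signal-to-noise across three replicate slides.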 The settings on record: ConA-A647 binding fluorescence, higher = more signal.
Experiment [11] can be described thus: anti-His antibody binders, primary screen, artefact control for SMM control protein annotation, biochemical, small-molecule microarray, 635 nm fluorescence (AID 1128).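 Also: score merges feature fluorescence with signal-to-noise for each printed compound spot.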 The settings on record: anti-His Alexa647 antibody binding, higher = more signal.
The subject of experiment [12] is Human papillomavirus type 1a E7 protein (residues 1-88). Nature of the experiment: HPV1a E7 small-molecule binders, primary screen, biochemical, small-molecule microarray, residues 1-88, 635 nm (AID 1129). The following applies: small-molecule microarray binding, fluorescence 635 nm; higher = more signal.
For experiment [13], the target named is Focal adhesion kinase 1 (Homo sapiens) (UniProt Q05397). Nature of the experiment: small-molecule microarray binders of FAK, primary screen, biochemical, 635/667 nm fluorescence, BSA, DTT (AID 1130).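 Also: composite of spot emission at 667 nm and signal to noise over triplicate slides.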 The following applies: PTK2 binding, 635 nm fluorescence, higher = more signal.
Experiment [14] has as its system Fibrinogen (Alexa647-labelled). Nature of the experiment: fibrinogen binders on compound microarrays, profiling panel, artefact control for SMM control-protein annotation, biochemical, small-molecule microarray, 635/667 nm fluorescence (AID 1131).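 Also: z-score merges 667 nm fluorescence with per-spot signal-to-noise over triplicate slides.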 The following applies: fibrinogen-A647 binding fluorescence, higher = more signal.
Experiment [15] deals with Follistatin (Homo sapiens) (UniProt P19883). In words: follistatin binders on small-molecule microarrays, primary screen, biochemical, small-molecule microarray, 635/667 nm fluorescence (AID 1132). The settings on record: FST binding, 635 nm fluorescence, higher = more signal.
Experiment [16] concerns the target Fibroblast growth factor 2 (Homo sapiens) (UniProt P09038). In words: FGF2 binders on small-molecule microarrays, primary screen, biochemical, small-molecule microarray, 635/667 nm fluorescence (AID 1133). The settings on record: small-molecule microarray binding, FGF2, fluorescence 635/667; higher = more signal.
Experiment [17] is described as follows: mitochondrial membrane potential change in A549 cells, profiling panel, cell-based, JC-1 fluorescence, basal, 24 h, 100 nL (AID 1138).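 Also: A549 lung adenocarcinoma cells under basal conditions with no added stimulus; test concentration not given here.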 The settings on record: higher = more signal.
In experiment [18] the test system is Lefty1. In words: Lefty1 binders on small-molecule microarrays, primary screen, biochemical, small-molecule microarray, 635/667 nm fluorescence (AID 1139). The settings on record: small-molecule microarray binding, fluorescence 635/667; higher = more signal.
The test system of experiment [19] is wheat germ agglutinin (Triticum aestivum), Alexa647-labelled. Nature of the experiment: wheat germ agglutinin binders on compound microarrays, profiling panel, artefact control for SMM control-protein annotation, biochemical, small-molecule microarray, 635/667 nm fluorescence (AID 1140).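 Also: score merges 667 nm feature emission with signal to noise over triplicate slides.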 The settings on record: WGA-A647 binding, 635 nm fluorescence, higher = more signal.

The target of experiment [20] is Luciferin 4-monooxygenase (Photinus pyralis) (UniProt P08659). Nature of the experiment: firefly luciferase enzyme inhibitors, primary screen, biochemical, luminescence, purified enzyme, 2006 set (AID 1141).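 Also: cell-free assay with purified firefly luciferase at 100 ng per well in PBS; test concentration not given here.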 The settings on record: SteadyGlo luminescence, 30 min, higher = more signal, called active from +8 up or from −8 down.
Luciferin 4-monooxygenase (Photinus pyralis), sequence (P08659 whole entry, looked up): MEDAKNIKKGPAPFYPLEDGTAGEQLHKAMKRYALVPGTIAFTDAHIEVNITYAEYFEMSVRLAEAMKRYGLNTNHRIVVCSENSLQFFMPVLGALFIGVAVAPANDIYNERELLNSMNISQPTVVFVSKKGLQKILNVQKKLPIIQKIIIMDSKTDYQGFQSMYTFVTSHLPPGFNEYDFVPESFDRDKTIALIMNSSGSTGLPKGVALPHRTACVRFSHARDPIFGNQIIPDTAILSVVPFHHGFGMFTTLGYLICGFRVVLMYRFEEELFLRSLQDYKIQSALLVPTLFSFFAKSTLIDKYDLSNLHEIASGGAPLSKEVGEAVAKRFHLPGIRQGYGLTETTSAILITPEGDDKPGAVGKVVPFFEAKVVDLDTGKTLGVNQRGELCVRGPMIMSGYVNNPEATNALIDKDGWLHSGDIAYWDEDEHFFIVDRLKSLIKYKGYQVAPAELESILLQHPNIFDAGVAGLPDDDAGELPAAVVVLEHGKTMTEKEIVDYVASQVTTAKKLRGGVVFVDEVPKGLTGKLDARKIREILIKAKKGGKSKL

Focal adhesion kinase 1 (Homo sapiens), sequence (Q05397 whole entry, looked up): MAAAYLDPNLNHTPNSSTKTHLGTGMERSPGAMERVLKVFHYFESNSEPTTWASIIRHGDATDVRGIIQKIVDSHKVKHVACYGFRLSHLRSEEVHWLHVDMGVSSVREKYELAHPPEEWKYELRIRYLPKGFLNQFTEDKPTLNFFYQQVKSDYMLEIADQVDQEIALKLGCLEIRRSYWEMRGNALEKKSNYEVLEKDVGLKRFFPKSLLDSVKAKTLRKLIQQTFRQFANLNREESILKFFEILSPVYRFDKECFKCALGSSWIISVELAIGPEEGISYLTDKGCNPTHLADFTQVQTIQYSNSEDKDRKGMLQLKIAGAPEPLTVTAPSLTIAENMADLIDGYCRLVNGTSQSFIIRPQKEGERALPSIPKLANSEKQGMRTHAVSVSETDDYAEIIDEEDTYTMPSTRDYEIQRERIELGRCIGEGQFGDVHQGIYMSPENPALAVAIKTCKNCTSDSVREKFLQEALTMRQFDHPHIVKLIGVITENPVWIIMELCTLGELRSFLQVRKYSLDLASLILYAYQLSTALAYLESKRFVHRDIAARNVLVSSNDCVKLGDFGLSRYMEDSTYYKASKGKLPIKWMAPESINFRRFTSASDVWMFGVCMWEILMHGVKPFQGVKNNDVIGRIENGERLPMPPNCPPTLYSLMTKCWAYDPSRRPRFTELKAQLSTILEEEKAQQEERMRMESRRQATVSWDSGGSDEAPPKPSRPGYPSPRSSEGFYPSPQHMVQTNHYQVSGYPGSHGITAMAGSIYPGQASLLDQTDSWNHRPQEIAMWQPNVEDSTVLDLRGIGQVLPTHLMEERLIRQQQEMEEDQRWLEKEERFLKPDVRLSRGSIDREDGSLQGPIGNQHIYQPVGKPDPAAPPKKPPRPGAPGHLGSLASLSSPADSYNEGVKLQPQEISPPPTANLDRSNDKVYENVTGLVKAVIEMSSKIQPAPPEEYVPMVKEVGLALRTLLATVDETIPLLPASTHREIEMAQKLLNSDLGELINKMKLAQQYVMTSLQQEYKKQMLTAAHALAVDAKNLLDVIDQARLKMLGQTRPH
Fibroblast growth factor 2 (Homo sapiens), sequence (P09038 whole entry, looked up): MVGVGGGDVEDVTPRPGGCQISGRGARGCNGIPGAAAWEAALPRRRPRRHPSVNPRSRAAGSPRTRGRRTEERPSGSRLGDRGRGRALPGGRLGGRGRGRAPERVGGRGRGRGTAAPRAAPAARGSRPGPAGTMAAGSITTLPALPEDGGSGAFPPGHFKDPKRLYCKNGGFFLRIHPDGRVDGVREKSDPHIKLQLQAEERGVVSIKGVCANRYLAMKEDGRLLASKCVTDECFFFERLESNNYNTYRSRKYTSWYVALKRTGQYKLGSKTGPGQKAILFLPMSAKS
Albumin (Bos taurus), sequence (P02769 whole entry, looked up): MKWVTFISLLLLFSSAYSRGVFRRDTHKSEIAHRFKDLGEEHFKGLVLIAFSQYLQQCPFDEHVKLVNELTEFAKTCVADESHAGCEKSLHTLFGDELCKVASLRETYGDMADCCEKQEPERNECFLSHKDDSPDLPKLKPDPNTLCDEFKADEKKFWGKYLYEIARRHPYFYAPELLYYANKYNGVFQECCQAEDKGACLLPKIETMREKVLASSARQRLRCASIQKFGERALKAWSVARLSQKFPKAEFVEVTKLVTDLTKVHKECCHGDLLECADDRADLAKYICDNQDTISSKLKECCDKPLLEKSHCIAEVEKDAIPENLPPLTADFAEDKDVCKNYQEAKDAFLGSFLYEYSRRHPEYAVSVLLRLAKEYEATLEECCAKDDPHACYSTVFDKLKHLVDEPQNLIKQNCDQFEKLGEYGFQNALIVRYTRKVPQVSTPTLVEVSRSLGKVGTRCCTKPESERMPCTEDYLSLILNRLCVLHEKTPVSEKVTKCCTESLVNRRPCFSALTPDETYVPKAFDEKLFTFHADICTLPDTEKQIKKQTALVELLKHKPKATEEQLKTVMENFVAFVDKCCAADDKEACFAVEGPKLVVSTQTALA
Concanavalin-A (Canavalia ensiformis), sequence (P02866 whole entry, looked up): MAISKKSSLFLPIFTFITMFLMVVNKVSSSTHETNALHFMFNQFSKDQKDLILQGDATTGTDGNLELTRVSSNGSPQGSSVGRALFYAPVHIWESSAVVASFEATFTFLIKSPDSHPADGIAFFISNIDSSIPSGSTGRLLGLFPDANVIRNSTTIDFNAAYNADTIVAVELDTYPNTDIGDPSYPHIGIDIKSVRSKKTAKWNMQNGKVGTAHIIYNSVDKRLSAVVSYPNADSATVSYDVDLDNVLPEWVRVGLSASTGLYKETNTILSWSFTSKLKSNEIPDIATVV
Follistatin (Homo sapiens), sequence (P19883 whole entry, looked up): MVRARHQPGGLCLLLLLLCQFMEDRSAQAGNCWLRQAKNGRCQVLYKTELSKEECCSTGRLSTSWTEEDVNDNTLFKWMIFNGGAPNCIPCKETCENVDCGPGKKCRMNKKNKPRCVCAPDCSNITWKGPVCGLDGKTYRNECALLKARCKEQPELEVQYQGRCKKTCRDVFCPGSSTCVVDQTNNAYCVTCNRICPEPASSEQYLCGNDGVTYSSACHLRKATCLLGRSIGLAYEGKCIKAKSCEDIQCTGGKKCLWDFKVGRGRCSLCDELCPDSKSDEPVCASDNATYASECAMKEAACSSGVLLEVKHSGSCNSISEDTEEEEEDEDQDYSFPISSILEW

`COc1cc(Cc2cc3c(c(CCc4ccccc4)n2)[Si](C(C)C)(C(C)C)OC3)cc(OC)c1OC`: the composite z-score in experiment [1] is -0.237; in experiment [3] it was -0.0697; in [4] it was -0.165; in experiment [5], 0.0001; in experiment [6], -0.177; in experiment [7], -0.0868. The composite z-score was -0.0118 in experiment [8]; 0.182 in experiment [9]; 0.255 in experiment [10]; 0.151 in [11]; -0.162 in experiment [12]; 0.0612 in [13]. The composite z-score in experiment [14] was -0.386; in [15], 0.694; in experiment [16], 0.263; in experiment [18] it was 0.48; in experiment [19] it was -0.14. Besides, in experiment [2], the composite Z-score is -0.334 (inactive). In addition, the z-score in experiment [17] was 1.51; in experiment [20] it was 0.874 (inactive).

Turning to `CCOC(=O)C1=C[C@@H](c2ccccc2)N(S(=O)(=O)c2ccc(C)cc2)[C@H]1c1ccc(F)cc1`, the composite z-score is 0.823 in experiment [1]; 0.0836 in [3]; 0.111 in experiment [4]; 0.283 in experiment [5]; 1.57 in experiment [6]; 0.284 in [7]. Also, the composite z-score was 1.16 in experiment [8]; -0.0043 in experiment [9]; 1.12 in experiment [10]; 0.986 in [11]; 1.14 in [12]; 1.23 in [13]. The composite z-score was found to be 0.995 in experiment [14]; 1.06 in experiment [15]; 0.47 in experiment [16]; 0.207 in experiment [18]; 1.08 in experiment [19]. Further, the composite Z-score in [2] was -0.263 (inactive). Further, the z-score was 0.994 in experiment [17] and 1.54 (inactive) in experiment [20].

With `CCc1cccc(NC(=O)O[C@H]2[C@H](OC(=O)Nc3ccccc3)[C@@H](OC(=O)Nc3ccccc3)[C@@H](OC)O[C@@H]2CO)c1`, the composite z-score was 0.819 in [1]; 0.163 in experiment [3]; -0.0527 in experiment [4]; 0.806 in experiment [5]; 2.69 in [6]; 0.421 in experiment [7]. For the same molecule, the composite z-score in experiment [8] was 1.29; in experiment [9], -0.061; in experiment [10] it was 1.14; in experiment [11], 0.51; in [12], 1.29; in [13] it was 0.497. The composite z-score in experiment [14] amounted to 0.978; in experiment [15] it was 1.4; in experiment [16] it was 0.786; in experiment [18] it was 0.937; in experiment [19], 0.966. In experiment [2], the composite Z-score was -0.477 (inactive). Also, the z-score in experiment [17] is -1.47; in experiment [20] it was 0.846 (inactive).

`COC(=O)c1ccc(C#CC(NP(=O)(c2ccccc2)c2ccccc2)c2ccccc2)cc1` (stereo not given): the composite z-score in [1] was 1; in experiment [3] it was 0.272; in experiment [4] it was 0.335; in [5], 1.1; in experiment [6], 2.59; in experiment [7] it was -0.0375. In addition, the composite z-score in experiment [8] stood at 1.08; in experiment [9], 1.49; in [10], 1.15; in experiment [11], 0.15; in experiment [12], 1.18; in experiment [13] it was 0.671. The composite z-score is 0.963 in experiment [14]; 1.41 in experiment [15]; -0.0037 in [16]; 0.468 in experiment [18]; 1.43 in experiment [19]. Further, in experiment [2], the composite Z-score is 0.444 (inactive). For the same molecule, the z-score is 1.53 in experiment [17] and 0.853 (inactive) in experiment [20].

As to `C[N+](C)(C)CCCC[C@@H]1NC(=O)[C@H]2C[C@@H](C(=O)NCc3ccc(F)cc3)[C@@H](c3cccc(OCCO)c3)N2C1=O`, the composite z-score is 0.392 in [1]; -0.0328 in experiment [3]; -0.179 in experiment [4]; 0.811 in experiment [5]; 1.48 in experiment [6]; 0.633 in [7]. For the same molecule, the composite z-score in experiment [8] amounted to 1.15; in experiment [9] it was 0.864; in experiment [10] it was 1.08; in experiment [11], 1.02; in [12] it was 0.431; in [13], 1.05. The composite z-score was found to be 0.14 in experiment [14]; 1.46 in experiment [15]; 1.85 in experiment [16]; 1.07 in experiment [18]; 0.0979 in experiment [19]. In addition, the composite Z-score in [2] is 1.57 (inactive). In addition, the z-score in experiment [17] was 1.3; in [20], -0.908 (inactive).
